As a reminder, the AC50 is the concentration giving half of the maximal activity seen.

A short description of experiment [1]: IUF_NPC1b_proliferation_BrdU_72hr: Leibniz Research Institute for Environmental Medicine (IUF) 72-hour Neural Progenitor Cell Bromodeoxyuridine (BrdU) Proliferation Assay (NPC1b) (AID 2284207). The gist of the method:
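Luminescent BrdU ELISA measured DNA synthesis during the last 16 h of a 72 h exposure of primary human neural progenitor spheres grown with EGF and FGF. Signal was fitted relative to DMSO controls.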

The nature of experiment [2]: IUF_NPC1a_proliferation_area_72hr: Leibniz Research Institute for Environmental Medicine (IUF) 72-hour Neural Progenitor Cell Proliferation Area Assay (NPC1a) (AID 2284208). The gist of the method:
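hNPC spheres (human fetal cortex, GW 16-19), one per poly-Hema U-bottom well; EGF+FGF medium; dosed day 0, no re-dosing; 72 h, 37C, 5% CO2; phase-contrast sphere area; DMSO = baseline; minus-GF = positive ctrl.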

A short description of experiment [3]: IUF_NPC1_viability_72hr: Viability Assessment at 72 hours in the Leibniz Research Institute for Environmental Medicine (IUF) Neural Progenitor Cell Proliferation Assay (NPC1) (AID 2284209). The gist of the method:
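Three-day continuous exposure of human neural progenitor spheres under EGF/FGF-driven proliferation; cell viability scored by alamar blue signal versus DMSO.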

A short description of experiment [4]: CCTE_Mundy_HCI_Cortical_Synap_Neur_Matur_NeuriteSpotCountPerNeuriteLength: CCTE's Synaptogenesis and Neurite Maturation Assay in rat cortical cells for Neurite Spot Count per Neurite Length, Mundy Lab (AID 2284210). The method in brief:
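Read-out: synaptophysin puncta counted along MAP2-stained neurites, normalised to neurite length, by automated high-content imaging. Rat cortical cells; AraC DIV 5; chemical dosing DIV 7; termination DIV 12. DMSO baseline.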

A short description of experiment [5]: CCTE_Mundy_HCI_Cortical_NOG_NeuriteCount: CCTE's Neurite Outgrowth Assay in rat cortical cells for Neurite Count, Mundy Lab (AID 2284212).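 Note: cells fixed about two days after chemical exposure began.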 The method in brief: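 Rat cortical primary cells; compound added 2 h post-plating, 1/10 dilution of working solution. Anti-betaIII-tubulin/AF488 ICC; ArrayScan neurite count vs DMSO.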
The nature of experiment [6]: CCTE_Mundy_HCI_Cortical_NOG_NeuriteLength: CCTE's Neurite Outgrowth Assay in rat cortical cells for Neurite Length, Mundy Lab (AID 2284213).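 For AC50: neurites imaged about 48 to 50 h after chemical exposure began.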 The gist of the method: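 First, rat primary cortical cells were plated and, 2 h later, given test chemical as a 1/10 dilution. Finally, βIII-tubulin immunostaining enabled automated imaging of neurite length.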
A short description of experiment [7]: CCTE_Mundy_HCI_Cortical_Synap_Neur_Matur_NeuriteLength: CCTE's Synaptogenesis and Neurite Maturation Assay in rat cortical cells for Neurite Length, Mundy Lab (AID 2284214). The method in brief:
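DMSO-normalised neurite length, from high-content imaging of anti-MAP2-stained rat cortical cells fixed at DIV 12. Glia were suppressed with AraC (DIV 5) before chemical exposure from DIV 7.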

Experiment [8] in a line: CCTE_Mundy_HCI_Cortical_Synap_Neur_Matur_NeuriteSpotCountPerNeuron: CCTE's Synaptogenesis and Neurite Maturation Assay in rat cortical cells for Neurite Spot Count per Neuron Count, Mundy Lab (AID 2284215). The gist of the method:
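Read-out: neurite-associated synaptophysin puncta per neuron, imaged by high-content analysis after MAP2, synaptophysin and Hoechst staining. Rat primary cortical cultures, dosed DIV 7 through DIV 12; DMSO served as baseline.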

Experiment [9] can be described thus: CCTE_Mundy_HCI_Cortical_Synap_Neur_Matur_SynapseCount: CCTE's Synaptogenesis and Neurite Maturation Assay in rat cortical cells for Synapse Count, Mundy Lab (AID 2284218). The method in brief:
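Endpoint: synapses/neuron by HCI (synaptophysin puncta on MAP2-labelled neurites, Hoechst nuclei). Rat primary cortical cells, AraC DIV 5, dosed DIV 7, fixed DIV 12; DMSO negative control.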

Experiment [10] is described as follows: CCTE_Mundy_HCI_Cortical_Synap_Neur_Matur_NeuriteCount: CCTE's Synaptogenesis and Neurite Maturation Assay in rat cortical cells for Neurite Count, Mundy Lab (AID 2284222).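 For outcome: exposure from day 7 to day 12 in vitro with readout at day 12.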 The gist of the method:
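Chemical exposure runs DIV 7–12 in rat cortical cultures, glia suppressed by AraC at DIV 5; measurement is at DIV 12. Imaging-derived neurite counts are fitted against DMSO baseline.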

Experiment [11] in a line: CCTE_Mundy_HCI_Cortical_Synap_Neur_Matur_CellBodySpotCount: CCTE's Synaptogenesis and Neurite Maturation Assay in rat cortical cells for Cell Body Spot Count, Mundy Lab (AID 2284223). The gist of the method: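 Read-out: cell body-associated synaptophysin puncta per neuron, imaged after MAP2, synaptophysin and Hoechst staining. Rat cortical cells, AraC DIV 5, chemical dosing DIV 7, fixation DIV 12. Activity fitted in positive direction relative to DMSO baseline.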

The nature of experiment [12]: CCTE_Mundy_HCI_Cortical_Synap_Neur_Matur_BPCount: CCTE's Synaptogenesis and Neurite Maturation Assay in rat cortical cells for Branch Point Count, Mundy Lab (AID 2284211). The method in brief: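 In this multiplexed morphology assay, cortical cells from rat receive chemicals at DIV 7 and are fixed at DIV 12, then immunostained and imaged; branch points are counted, with DMSO as baseline.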

Experiment [13] is described as follows: CCTE_Mundy_HCI_hNP1_Pro_ResponderAvgInten: CCTE's Proliferation Assay in human neuroprogenitor cells, Mundy Lab (AID 2284224; active = hit-call score of the fitted dose curve at least 0.9, where 1 is the maximum;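 note: human neural progenitor cells hNP1 derived from WA09 embryonic stem cells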). The method in brief:
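Proliferation read as average intensity of BrdU-positive cells, imaged at 26.25 h post-dosing: chemical exposure started after 40–44 h culture, BrdU during final 4 h, paraformaldehyde fixation. Positive-direction fit relative to DMSO.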

Experiment [14] in a line: TAMU_PeakParms_SingleDonor1434_Chronotropy: Texas A&M University (TAMU) 1.5-hr Human Induced Pluripotent Stem Cell (iPSC)-derived Cardiomyocytes Calcium (Ca+2) Flux Assay for Cardiotoxicity: Chronotropy (changes in peak frequency) (AID 2284217). As to conditions: actives raise or lower the signal. The method in brief: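 Beat frequency of single-donor iPSC cardiomyocytes was recorded through a calcium-sensitive dye 1.5 hours after exposure to four concentrations up to 100 uM. An EC05 point of departure was derived.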

Experiment [15] can be described thus: CCTE_Mundy_HCI_hN2_NOG_NeuriteCount: CCTE's Neurite Outgrowth Assay in human hN2 cells for Neurite Count, Mundy Lab (AID 2284219; active = hit-call score of the fitted dose curve at least 0.9, where 1 is the maximum). The gist of the method:
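In this morphology assay, hNP1-derived neurons received test chemical 2 h post-plating and were fixed two days later in warm paraformaldehyde/sucrose containing Hoechst 33342. Neurites, labelled by rabbit anti-βIII-tubulin (1:800) and Alexa Fluor-488 (1:500), were counted automatically.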

The nature of experiment [16]: CCTE_Mundy_HCI_hN2_NOG_NeuriteLength: CCTE's Neurite Outgrowth Assay in human hN2 cells for Neurite Length, Mundy Lab (AID 2284220; active = hit-call score of the fitted dose curve at least 0.9, where 1 is the maximum). The gist of the method: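 Read-out is neurite length from high-content imaging of βIII-tubulin/Alexa Fluor-488-labelled neurons, referenced to DMSO controls.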
Experiment [17] can be described thus: CCTE_Mundy_HCI_hN2_NOG_NeuronCount: CCTE's Neurite Outgrowth Assay in human hN2 cells for Neuron Count, Mundy Lab (AID 2284221; active = hit-call score of the fitted dose curve at least 0.9, where 1 is the maximum). The gist of the method:
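Read-out is the number of betaIII-tubulin-positive neurons imaged by automated high-content analysis, with DMSO as negative control.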

Molecules are shown by their SMILES. Inconclusive results are not listed. Some compounds were tested as several samples or in several runs, with calls that do not always agree. Calls of active or inactive are those of the source. Rule for the calls, unless noted: active = hit-call score of the fitted dose curve at least 0.9, where 1 is the maximum; inactive = score below 0.9.

For `CCSC(=O)N1CCCCCC1`, the result in experiment [1], in [2], in [3], in experiment [4], in experiment [5] and in experiment [6] was inactive. For the same compound, the outcome in [7], in experiment [8], in experiment [9], in experiment [10] and in experiment [11] was inactive.
Turning to `N#CN=C1SCCN1Cc1ccc(Cl)nc1`, the outcome in experiment [1], in experiment [2], in [3], in experiment [4], in experiment [12] and in experiment [5] was inactive. Further, the call in experiment [6], in [7], in experiment [8], in [9], in experiment [10] and in experiment [11] was inactive. Moreover, in experiment [13], the compound was called inactive.
Take `O=C1C2CC=CCC2C(=O)N1SC(Cl)(Cl)Cl` (centres undefined): the result in experiment [14] was inactive.
Take `C=C(C)CN(CC)c1c([N+](=O)[O-])cc(C(F)(F)F)cc1[N+](=O)[O-]`: the concentration at half-maximal activity (AC50) in experiment [1] is 92.8 µM (active); in [4] it was 6.36 µM (active); in experiment [12], 6.23 µM (active); in experiment [5], 65.1 µM (active); in experiment [6] it was 32.4 µM (active); in [7] it was 5.64 µM (active). In addition, the AC50 is 6.14 µM (active) in experiment [8]; 4.72 µM (active) in [9]; 7.75 µM (active) in experiment [10]; 5.33 µM (active) in experiment [11]; 19 µM (active) in experiment [13]. In addition, the result in experiment [2] and in experiment [3] was inactive.
On to `COP(=S)(OC)SCn1nnc2ccccc2c1=O`, for which the outcome in experiment [1], in [2], in [3], in experiment [4], in experiment [12] and in [5] was inactive. The call in experiment [6], in experiment [7], in experiment [8], in [9], in experiment [10] and in [11] was inactive.
As for `CC1(C)C(C=C(Cl)Cl)C1C(=O)OC(C#N)c1cccc(Oc2ccccc2)c1` (centres undefined), the outcome in experiment [1], in [2], in experiment [3], in [4], in [5] and in [6] was inactive. For the same compound, the compound was called inactive in experiment [7], in [8], in experiment [9], in experiment [10] and in experiment [11]. Besides, the AC50 in experiment [12] is 0.00451 µM (active).
On to `CNC(=O)Oc1cccc2ccccc12`, for which the compound was called inactive in [1], in [2], in [3], in experiment [4], in experiment [12] and in experiment [5]. Besides, the compound was classed as inactive in [6], in experiment [8], in experiment [14], in [9], in experiment [10] and in experiment [11].
For `CCCCC(C#N)(Cn1cncn1)c1ccc(Cl)cc1` (centres undefined), the result in experiment [14] was inactive.
Regarding `CCOP(=O)(OCC)Oc1nc(Cl)c(Cl)cc1Cl`, the outcome in experiment [1], in experiment [3], in experiment [4], in experiment [12], in experiment [5] and in [6] was inactive. Besides, the compound was called inactive in experiment [7], in experiment [8], in experiment [9], in experiment [10], in experiment [11] and in [13]. For the same compound, the concentration at half-maximal activity (AC50) in experiment [2] is 8.27 µM (active); in experiment [7], 16.2 µM (active); in [8] it was 9.92 µM (active); in experiment [15] it was 50 µM (active); in [16], 38.4 µM (active); in experiment [17], 50 µM (active). In addition, the half-maximal activity concentration (AC50) in [13] was 73.7 µM (active).
Consider `CO/N=C(/C1=NOCCO1)c1ccccc1Oc1ncnc(Oc2ccccc2Cl)c1F`, for which the concentration at half-maximal activity (AC50) in experiment [1] is 0.142 µM (active); in experiment [4], 3.03 µM (active); in experiment [12], 7.61 µM (active); in experiment [5], 3.51 µM (active); in experiment [6], 2.74 µM (active); in experiment [7] it was 4.34 µM (active). For the same compound, the concentration at half-maximal activity (AC50) is 2.16 µM (active) in experiment [8], 2.75 µM (active) in experiment [9], 3.45 µM (active) in experiment [10] and 3.26 µM (active) in experiment [11]. The outcome in experiment [2], in [3] and in [13] was inactive.
For the compound `CS(=O)(=O)c1ccc(C(=O)C2C(=O)CCCC2=O)c([N+](=O)[O-])c1`, the compound was called inactive in [1], in [2], in experiment [3], in [4], in [12] and in [5]. The call in experiment [6], in [7], in experiment [8], in experiment [9], in [10] and in experiment [11] was inactive.

Values taken from PubChem BioAssay (EPA / NIEHS).
